Experimental data published in the supplement of paper PMC13380429.

Test system: Vero E6 infected with SARS-CoV-2
Test: inhibition of SARS-CoV-2 cytopathic effect; higher = more antiviral protection, active = above 15
Conditions: 48 h

Measured: inhibition of SARS-CoV-2 cytopathic effect

CCCCCCCCCCCCCCCCCCO [octadecan-1-ol]
inactive: 1 nM -0.16% | 8.33 nM -0.19% | 100 nM -2.3% | 833.33 nM -2.63% | 10000 nM 2.04%

Nc1ncnc2nc(-c3ccc(N4CCOCC4)nc3)cc(-c3cccc(Br)c3)c12
inactive: 1 nM -0.77% | 8.33 nM -1.24% | 100 nM -5% | 833.33 nM -0.05% | 10000 nM -1.01%

CCCCC[C@H](O)/C=C/[C@H]1[C@H](O)CC(=O)[C@@H]1CCCCCCC(=O)O [alprostadil]
inactive: 1 nM 1.09% | 8.33 nM 3.65% | 100 nM 0.04% | 833.33 nM -3.27% | 10000 nM 0.55%

OC(c1ccccc1)(c1ccccc1)C1CCNCC1 [azacyclonol]
inactive: 1 nM -0.3% | 8.33 nM 1.56% | 100 nM -2.53% | 833.33 nM -0.09% | 10000 nM -3.58%

CC(N)C12CC3CC(CC(C3)C1)C2 (stereo not given) [rimantadine]
inactive: 1 nM -2.29% | 8.33 nM -2.48% | 100 nM -4.1% | 833.33 nM -5.56% | 10000 nM -5.71%

CCOC(=O)C1=C(COCCN)NC(C)=C(C(=O)OC)C1c1ccccc1Cl (stereo not given) [amlodipine]
inactive: 1 nM 0.58% | 8.33 nM -0.7% | 100 nM 1.37% | 833.33 nM -2.2% | 10000 nM 1.18%

C[C@@H]([C@@H](O)c1ccc(O)cc1)N1CCC(O)(c2ccccc2)CC1 [traxoprodil]
inactive: 1 nM 4.34% | 8.33 nM -0.79% | 100 nM -2.83% | 833.33 nM 1.39% | 10000 nM -1.06%

N[C@@H](Cc1c[nH]c2ccccc12)C(=O)O [tryptophan]
inactive: 1 nM -6.32% | 8.33 nM -7.31% | 100 nM -3.29% | 833.33 nM -4.07% | 10000 nM -10.4%

CN(C)c1ccc(-c2nc3c(N4CCN(CC(=O)Nc5nccs5)CC4)c(Cl)cnc3[nH]2)cc1
inactive: 1 nM 0.9% | 8.33 nM -0.82% | 100 nM -1.07% | 833.33 nM 0.5% | 10000 nM 13.9%

CNC(=O)c1cccc2cc(Oc3ccnc4cc(OCC5(N)CC5)c(OC)cc34)ccc12 [lucitanib]
inactive: 1 nM 0.14% | 8.33 nM 2.44% | 100 nM 1.47% | 833.33 nM 2.09% | 10000 nM 2.58%

Cc1nc2c(O)cccc2c(=O)[nH]1
inactive: 1 nM 2.07% | 8.33 nM 2.96% | 100 nM -2.15% | 833.33 nM 3.67% | 10000 nM 4.88%

O=Nc1ccc(O)c2ncccc12
inactive: 1 nM 3.04% | 8.33 nM -4.1% | 100 nM 1.42% | 833.33 nM 13.5%
active: 10000 nM 19.6%

Cc1cc2nc3c(=O)[nH]c(=O)nc-3n(C[C@H](O)[C@H](O)[C@H](O)COP(=O)(O)O)c2cc1C [riboflavin-5-phosphate-sodium]
inactive: 1 nM 0.5% | 8.33 nM 3.45% | 100 nM -0.48% | 833.33 nM 1.47% | 10000 nM 0.24%

O=P(O)(O)CN(CCN(CP(=O)(O)O)CP(=O)(O)O)CP(=O)(O)O
inactive: 1 nM -3.44% | 8.33 nM 0.56% | 100 nM -0.33% | 833.33 nM 2.43% | 10000 nM -1.39%

COc1cc2ncnc(Nc3ccc(F)c(Cl)c3)c2cc1OCCCN1CCOCC1 [gefitinib]
inactive: 1 nM -1.32% | 8.33 nM -0.45% | 100 nM -4.25% | 833.33 nM -11.2% | 10000 nM -22.2%

C#C[C@]1(O)CC[C@H]2[C@@H]3CCC4=CC(=O)CC[C@@H]4[C@H]3C(=C)C[C@@]21CC [etonogestrel]
inactive: 1 nM -0.26% | 8.33 nM -1.3% | 100 nM -4.31% | 833.33 nM -3.15% | 10000 nM -3.98%

C[C@]12CC[C@@H](O)C[C@H]1CC[C@@H]1[C@@H]2CC[C@]2(C)C(=O)CC[C@@H]12 [3-alpha-hydroxy-5-beta-androstan-17-one]
inactive: 1 nM -1.07% | 8.33 nM 1.38% | 100 nM 2.2% | 833.33 nM 3% | 10000 nM 2.64%

CCCCCCCCCCCCCCCc1cccc(OCC(=O)NCCO)c1
inactive: 1 nM -0.98% | 8.33 nM -2.66% | 100 nM -0.69% | 833.33 nM 1.46% | 10000 nM -1.78%

CCCCCCCC(=O)N[C@H](CN1CCCC1)[C@H](O)c1ccc2c(c1)OCCO2 [eliglustat]
inactive: 1 nM 3.28% | 8.33 nM 2.4% | 100 nM -0.12% | 833.33 nM 4.02% | 10000 nM 0.05%

CNCCCCOc1ccccc1Cc1ccccc1 [bifemelane]
inactive: 1 nM -0.64% | 8.33 nM 0.99% | 100 nM 1.41% | 833.33 nM -0.82% | 10000 nM -1.85%

COc1c(N2C[C@@H]3CCCN[C@@H]3C2)c(F)cc2c(=O)c(C(=O)O)cn(C3CC3)c12 [moxifloxacin]
inactive: 1 nM 1.16% | 8.33 nM 0.31% | 100 nM 2.33% | 833.33 nM 0.76% | 10000 nM 1.03%

O=C(c1cccc(Br)c1)N1CCC(N2CCCC2)CC1
inactive: 1 nM -0.38% | 8.33 nM 1.79% | 100 nM -0.46% | 833.33 nM 2.16% | 10000 nM -0.32%

Cc1onc(-c2c(Cl)cccc2Cl)c1C(=O)N[C@@H]1C(=O)N2[C@@H]1SC(C)(C)[C@@H]2C(=O)O [dicloxacillin]
inactive: 1 nM 0.8% | 8.33 nM -0.85% | 100 nM -0.59% | 833.33 nM 1% | 10000 nM 1.51%

COc1cc(N)c(Cl)cc1C(=O)OCCCN1CCCCC1
inactive: 1 nM 3.12% | 8.33 nM -0.29% | 100 nM 3.25% | 833.33 nM 4.22% | 10000 nM 1.72%

CCOC(=O)c1ncc2[nH]c3ccc(OCc4ccccc4)cc3c2c1COC
inactive: 1 nM 2.48% | 8.33 nM 0.26% | 100 nM 0.32% | 833.33 nM 2.46% | 10000 nM -5.3%

Cc1cc([N+](=O)[O-])ccc1NS(=O)(=O)c1cc(Cl)ccc1Cl
inactive: 1 nM -3.81% | 8.33 nM -2.34% | 100 nM -0.48% | 833.33 nM 0.28% | 10000 nM 2.09%

O=C(O)CSc1nnc(Br)n1-c1ccc(C2CC2)c2ccccc12 [lesinurad]
inactive: 1 nM -0.42% | 8.33 nM -0.65% | 100 nM 2.45% | 833.33 nM 0.63% | 10000 nM -2.06%

O=C(Nc1cc(Oc2cc(F)c(NC(=O)C3(C(=O)Nc4ccc(F)cc4)CC3)cc2F)ccn1)C1CC1 [altiratinib]
inactive: 1 nM -1% | 8.33 nM 2.23% | 100 nM 3.44% | 833.33 nM -1.62% | 10000 nM 1.09%

COc1cc2nccc(Oc3ccc(NC(=O)Nc4ccc(F)cc4F)c(F)c3)c2cc1OC
inactive: 1 nM -0.54% | 8.33 nM 1.76% | 100 nM 4.46% | 833.33 nM 4.37% | 10000 nM 5.75%

CC[C@@H]([C@H](C)O)n1ncn(-c2ccc(N3CCN(c4ccc(OC[C@@H]5CO[C@@](Cn6cncn6)(c6ccc(F)cc6F)C5)cc4)CC3)cc2)c1=O [posaconazole]
inactive: 1 nM 0.11% | 8.33 nM 0.51% | 100 nM 0.36% | 833.33 nM 2.23% | 10000 nM -6.91%

C=CCN1CC[C@]2(C)c3cc(O)ccc3C[C@H]1[C@H]2C
inactive: 1 nM 1.28% | 8.33 nM 1.94% | 100 nM -1.86% | 833.33 nM 0.86% | 10000 nM 1.02%

CN1[C@@H]2C[C@@H](OC(=O)[C@H](CO)c3ccccc3)C[C@H]1[C@@H]1O[C@@H]12
inactive: 1 nM 1.79% | 8.33 nM 1.73% | 100 nM 1.2% | 833.33 nM 1.41% | 10000 nM 0.06%

O=C(OCC(O)CO)c1ccccc1Nc1ccnc2cc(Cl)ccc12 (stereo not given) [glafenine]
inactive: 1 nM -1.53% | 8.33 nM 0.88% | 100 nM 2.29% | 833.33 nM -3.09% | 10000 nM -2.34%

Cc1ccccc1NC(=O)Nc1ccc(CC(=O)N(C)[C@@H](CC(C)C)C(=O)NCC[C@H](NC(=O)[C@@H]2CCCN2S(=O)(=O)c2cc(Cl)cc(Cl)c2)C(=O)O)cc1
inactive: 1 nM -1.88% | 8.33 nM 0.66% | 100 nM -0.65% | 833.33 nM 0.17% | 10000 nM -3.63%

Cc1c(F)cccc1NC(=O)Nc1ccc(Cl)c(S(=O)(=O)[C@H]2CCCNC2)c1O [danirixin]
inactive: 1 nM -0.94% | 8.33 nM -0.94% | 100 nM -0.32% | 833.33 nM -0.62% | 10000 nM 2.67%

Cc1onc(-c2ccccc2)c1C(=O)N[C@@H]1C(=O)N2[C@@H]1SC(C)(C)[C@@H]2C(=O)O [oxacillin]
inactive: 1 nM 0.69% | 8.33 nM 1.54% | 100 nM 2.17% | 833.33 nM 3.32% | 10000 nM 1.32%

C[C@@H]1O[C@@H](O[C@H]2[C@H](Oc3cc(O)c(C(=O)CCc4ccc(O)cc4)c(O)c3)O[C@H](CO)[C@@H](O)[C@@H]2O)[C@H](O)[C@H](O)[C@H]1O [naringin-dihydrochalcone]
inactive: 1 nM 0.83% | 8.33 nM 0.35% | 100 nM 0.27% | 833.33 nM 0.83% | 10000 nM 1.4%

Cc1cc(Nc2nc(N[C@@H](C)c3ncc(F)cn3)ncc2Cl)[nH]n1
inactive: 1 nM -1.19% | 8.33 nM -0.46% | 100 nM -0.68% | 833.33 nM 0.25% | 10000 nM 0.25%

CCOC(=O)N1c2ccc(C(F)(F)F)cc2[C@@H](N(Cc2cc(C(F)(F)F)cc(C(F)(F)F)c2)C(=O)OC)C[C@H]1CC
inactive: 1 nM 0.17% | 8.33 nM 0.5% | 100 nM 0.49% | 833.33 nM 1.09% | 10000 nM 1.77%
